# Test results: PubChem BioAssay (NCATS)
# Where “and” joins values, the source holds several entries; their conditions need not be identical. Identical values can stand only once. Values without a mark were called inactive. Inconclusive results are not listed. Entries that show only a call come without a potency. Calls of active or inactive are those of the source. Unless noted, the call rests on the fitted dose curve; in most records, active means well fitted curve in the direction sought with a large enough effect; inconclusive means small, poorly fitted or top-dose-only effect, or another doubt; inactive means no such curve, though single readings can be large; an effect the other way counts as inactive or inconclusive.
# Columns and labels:
# [1] = Cell Viability - BJ (AID 421; calls by dose curve;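 further: potency means the concentration at half of the fitted maximal effect; cells exposed to compound for 40 hours at 37 °C before readout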); conditions: BJ fibroblast viability, qHTS
# How it was run: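 Cytotoxicity in human BJ foreskin fibroblasts is scored as loss of cellular ATP after a 40-hour exposure, measured by luciferase luminescence. Controls are DMSO and 100 uM tamoxifen.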
# [2] = Cell Viability - HepG2 (AID 433; calls by dose curve;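 further: potency means the concentration at half of the fitted maximal effect; potency for ATP loss meaning cytotoxicity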); conditions: qHTS
# How it was run: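 Read-out is luciferase-based quantitation of cellular ATP as a measure of viable HepG2 cells after 40 h treatment at 37 °C. Signal decrease is scaled between DMSO-only and 100 uM tamoxifen controls, with AC50 fitted by the Hill equation.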
# [3] = Cell Viability - MRC5 (AID 434; calls by dose curve;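 further: potency means the concentration at half of the fitted maximal effect; cells exposed to compound for 40 hours at 37 °C; potency reflects cytotoxicity seen as loss of intracellular ATP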); conditions: MRC5 lung fibroblast viability, qHTS
# How it was run: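 MRC5 normal human lung fibroblasts (1500/well) were treated with compounds for 40 hr at 37 °C in complete medium, and viable cells were measured as intracellular ATP by CellTiter-Glo luminescence. AC50 came from Hill fits, normalized to DMSO and 100 uM tamoxifen.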
# [4] = Cell Viability - SK-N-SH (AID 435; calls by dose curve;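 further: potency means the concentration at half of the fitted maximal effect; compound exposure lasted 40 h at 37 °C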); conditions: SK-N-SH neuroblastoma cell viability qHTS
# How it was run: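 Luminescent ATP signal served as the viability read-out after 40 hours of compound treatment of human neuroblastoma SK-N-SH cells. Concentration-response data, scaled between DMSO and 100 uM tamoxifen, gave AC50 values by standard Hill modeling.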
# [5] = Cell Viability - HUV-EC-C (AID 542); further: nearly all actives have a fitted effect of over 35% in size
# How it was run: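 Decrease in cellular ATP, quantified by luciferase luminescence, reflects toxicity in normal human vascular endothelial HUV-EC-C cells given compound for 40 hr in complete culture medium. Values are AC50s from concentration-response curves.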
# [6] = Cell Viability - SH-SY5Y (AID 544); conditions: SH-SY5Y neuroblastoma cell viability; viability change, negative = cytotoxic: at 92.2 µM (top of the series); further: nearly all actives have a fitted effect of over 55% in size
# How it was run: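 Cytotoxicity is scored as a concentration-dependent fall in intracellular ATP in human SH-SY5Y cells treated 40 hr in complete culture medium. Potency is expressed as AC50 from a Hill equation fit.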
# [7] = Cell Viability - Renal Proximal Tubule (AID 545); conditions: renal proximal tubule cells viability; at 91.7 µM (top of the series), primary cells of rat origin unless noted; further: nearly all actives have a fitted effect of over 40% in size
# How it was run: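 Luminescent ATP signal (CellTiter-Glo) served as the viability read-out after 40 hr compound exposure of freshly isolated rat proximal tubule cells at 37 °C. Concentration-dependent ATP loss was fitted with the Hill equation to give AC50.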
# [8] = Cell Viability - Mesenchymal (AID 546);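 further: cells exposed to compound for 40 hours before reading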
# How it was run: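 Normal human renal glomerulus-derived kidney mesenchymal cells, 1000 per well in complete medium, were treated with compounds for 40 hr at 37 °C. Viability was read as intracellular ATP by CellTiter-Glo luminescence; AC50 values came from Hill-equation fits of qHTS concentration-response data.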
# [9] = Cellular Toxicity (caspase-3) HepG2 (AID 654);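 further: cells exposed to compound for 16 hours before reading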
# How it was run: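 qHTS, HepG2, 1500 cells/well, complete medium; cpd 16 h 37 °C; Caspase-Glo 3/7, 20 min RT; lum. Norm: DMSO vs 100 uM tamoxifen; AC50 Hill fit.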
# [10] = Cellular Toxicity (caspase-3) HUV-EC-C (AID 656)
# How it was run: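 qHTS; HUV-EC-C, 1000 cells/well; 5 hr settle, 16 hr cmpd, 37°C; Caspase-Glo 3/7, 20 min RT; luminescence. Norm: DMSO = 0%, tamoxifen 100 uM = 100%. Hill-fit AC50.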
# [11] = Cellular Toxicity (caspase-3) SHSY5Y (AID 657);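 further: cells exposed to compound for 16 hours at 37 °C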
# How it was run: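 qHTS, SH-SY5Y, 1500 cells/well, 5 h pre-incubation 37 °C; compound 16 h 37 °C; Caspase-Glo 3/7 1 h RT; luminescence. Norm.: DMSO = 0, 10 uM staurosporine = 100%. Hill fit → AC50.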
# [12] = Cellular Toxicity (caspase-3) BJ (AID 658);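 further: cells exposed to compound for 16 hours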
# How it was run: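 Luminescent aminoluciferin-substrate cleavage reports caspase 3/7 activity in normal human BJ fibroblasts after 16 hr compound exposure at 37 °C. Normalized to DMSO (basal) and 10 uM staurosporine (100%); AC50 from Hill fit of concentration-response.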
# [13] = Cellular Toxicity (caspase-3) MRC-5 (AID 659)
# How it was run: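 Luminescence from caspase-cleaved aminoluciferin substrate (Caspase-Glo 3/7, 1 hr RT) reports caspase 3/7 activity in MRC-5 lung fibroblasts after 16 hr compound exposure. Normalized to DMSO basal and 10 uM staurosporine as 100%; AC50 from Hill fits.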
# [14] = Cellular Toxicity (caspase-3) Mesangial (AID 660);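 further: combined caspase 3 and 7 activity read by Caspase-Glo luminescence; cells exposed to compound for 16 h before the caspase read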
# How it was run: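 Concentration-response qHTS: compound-induced rise in caspase 3/7 luminescence in human mesangial cells after 16 h, normalized to DMSO and 100 uM tamoxifen controls.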
# [15] = Cellular Toxicity (caspase-3) SK-N-SH (AID 661);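 further: cells exposed to compound for 16 hours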
# How it was run: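 Caspase 3/7 activation is measured as a luminescence increase from aminoluciferin released by substrate cleavage in SK-N-SH cells after 16 hr compound treatment; values are AC50 from concentration-response curves.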
# [16] = Cellular Toxicity (caspase-3) Renal Proximal Tubule (AID 667); conditions: renal proximal tubule cells; at 91.7 µM (top of the series), primary cells freshly taken from rat, solvent-only wells 0%, staurosporine 100% unless noted;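 further: cells exposed to compound for 16 hours at 37 °C before detection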
# How it was run: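 AC50 derived by standard Hill fit of concentration-response data, normalized between DMSO basal and 10 uM staurosporine as 100% stimulation. Cells: primary rat kidney proximal tubule, 16 h treatment at 37 °C.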
# [17] = molecular target: Cytochrome P450 3A4 (Homo sapiens) (UniProt P08684); assay: qHTS Assay for Inhibitors and Substrates of Cytochrome P450 3A4 (AID 884); further: nearly all actives have a fitted effect of over 50% in size; further: potency means the concentration at half of the fitted maximal effect
# How it was run: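 20 nM human CYP3A4 with 25 uM Luciferin-PPXE (at KM) in 200 mM KPO4, preincubated 10 min with compound; NADPH regeneration started a 60 min RT reaction. Luciferin detected by luminescence, normalized to 57 uM ketoconazole as full inhibition.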
# [18] = qHTS Assay for Identification of Small Molecule Inducers of Hypoxia Response (AID 2120; active means well fitted curve in the direction sought with a large enough effect in the signal ratio, with a control signal flat, not every such curve was filed as active; the % refers to the signal ratio)
# How it was run: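 Induction of beta-lactamase reporter activity was measured in CellSensor HRE-bla ME-180 cells after 17 h compound treatment at 37 degrees C, using CCF4 substrate and the 460nm/530nm emission ratio to derive AC50 values.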
# [19] = molecular target: Peroxisome proliferator-activated receptor alpha (Homo sapiens) (UniProt Q07869); assay: qHTS assay for small molecule agonists of the peroxisome proliferator-activated receptor alpha (PPARalpha) signaling pathway (AID 651778); conditions: PathHunter PPARalpha complementation, chemiluminescence, 6 h; hits give high values
# How it was run: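 Cells plated at 2,000/well and held overnight at 37 C, 5% CO2, then compound added by pin tool for 6 hr; after PathHunter detection reagent and 60 min at room temperature, chemiluminescence from enzyme complementation was read.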
# Cytochrome P450 3A4 (Homo sapiens), sequence (P08684 whole entry, looked up): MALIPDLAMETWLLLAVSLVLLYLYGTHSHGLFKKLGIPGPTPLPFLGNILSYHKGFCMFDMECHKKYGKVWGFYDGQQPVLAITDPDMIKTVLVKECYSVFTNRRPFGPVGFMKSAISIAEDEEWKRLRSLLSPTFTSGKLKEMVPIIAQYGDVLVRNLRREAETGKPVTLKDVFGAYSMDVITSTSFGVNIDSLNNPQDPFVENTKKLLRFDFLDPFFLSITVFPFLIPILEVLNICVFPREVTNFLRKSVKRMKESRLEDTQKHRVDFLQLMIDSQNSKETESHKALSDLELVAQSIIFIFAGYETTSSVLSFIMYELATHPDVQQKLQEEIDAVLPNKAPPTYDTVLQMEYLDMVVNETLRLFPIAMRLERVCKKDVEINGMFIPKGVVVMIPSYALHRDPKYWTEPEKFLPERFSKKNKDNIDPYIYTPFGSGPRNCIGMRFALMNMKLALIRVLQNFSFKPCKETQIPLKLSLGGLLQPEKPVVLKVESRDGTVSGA
# Peroxisome proliferator-activated receptor alpha (Homo sapiens), sequence (Q07869 whole entry, looked up): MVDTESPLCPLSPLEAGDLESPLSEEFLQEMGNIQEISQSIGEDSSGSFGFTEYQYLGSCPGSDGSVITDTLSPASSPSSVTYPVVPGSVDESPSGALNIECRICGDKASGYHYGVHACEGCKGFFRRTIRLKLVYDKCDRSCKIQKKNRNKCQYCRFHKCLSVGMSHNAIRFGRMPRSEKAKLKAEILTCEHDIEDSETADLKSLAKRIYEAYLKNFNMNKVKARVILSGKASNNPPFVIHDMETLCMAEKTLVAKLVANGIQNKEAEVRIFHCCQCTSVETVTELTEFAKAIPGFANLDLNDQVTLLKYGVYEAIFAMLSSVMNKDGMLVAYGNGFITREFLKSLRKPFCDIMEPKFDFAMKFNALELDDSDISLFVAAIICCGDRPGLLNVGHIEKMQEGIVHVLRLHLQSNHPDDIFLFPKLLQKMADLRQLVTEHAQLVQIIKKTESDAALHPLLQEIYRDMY
SMILES,Potency [1],Potency [2],Potency [3],Potency [4],Potency [5],"viability change, negative = cytotoxic [6]","activity change, negative = cytotoxicity [7]",outcome [8],outcome [9],outcome [10],outcome [11],outcome [12],outcome [13],outcome [14],outcome [15],caspase-3 activation [16],Potency [17],outcome [18],max response [19],Potency [6]
CC(C)(OO)c1ccccc1,> 92 µM,> 92 µM,> 92 µM,> 92 µM,inactive,-82.7% (active),-8.61%,inactive,inactive,inactive,inactive,inactive,inactive,inactive,inactive,-7.39%,inactive,inactive,-1.59% and -0.102%,–
CC(C)(C)OO,> 92 µM,> 92 µM,> 92 µM,> 92 µM,inactive,–,-2.92% and -10.1%,inactive,inactive,inactive,inactive,inactive,inactive,inactive,inactive,12.8% and -1.63%,inactive,inactive,-2.75% and -4.99%,inactive
Cc1cccc(C#N)c1,> 92 µM,> 92 µM,> 92 µM,> 92 µM,inactive,–,-8.34%,inactive,inactive,inactive,inactive,inactive,inactive,inactive,inactive,10.9%,inactive,inactive,-0.3%,inactive
COc1ccc(/C=C/c2cc(O)cc(O)c2)cc1,–,–,–,–,–,–,–,–,–,–,–,–,–,–,–,–,inactive,–,–,–
O=C=NC1CCCCC1,> 92 µM,> 92 µM,> 92 µM,> 92 µM,inactive,–,-5.86% and -0.993%,inactive,inactive,inactive,inactive,inactive,inactive,inactive,inactive,5.04% and -5.65%,–,inactive,0.341% and -3.39%,inactive
C=CC(C)=O,> 92 µM,> 92 µM,> 92 µM,> 92 µM,inactive,–,14%,inactive,inactive,inactive,inactive,inactive,inactive,inactive,inactive,-2.96%,inactive,inactive,-1.26%,inactive
CCOP(=S)(OCC)Oc1ccc([N+](=O)[O-])cc1,> 92 µM,> 92 µM,> 92 µM,> 92 µM,inactive,–,-6.62% and -2.54%,inactive,inactive,inactive,inactive,inactive,inactive,inactive,inactive,14.9% and 4.17%,10 µM (active) and 5.01 µM (active),inactive,-0.408% and 4.67% and -3.29%,inactive
Cc1ccc(O)c(C)c1,> 92 µM,> 92 µM,> 92 µM,> 92 µM,inactive,–,-11.8% [at 91.7 µM],inactive,inactive,inactive,inactive,inactive,inactive,inactive,inactive,-3.58% [at 91.7 µM],inactive,inactive,-1.5% and -1.55% and 1.86%,inactive
CC(=O)OC1CC[C@@]2(C)C3CC[C@]4(C)C(=O)CCC4C3CC[C@H]2C1 (some centres undefined),–,–,–,–,–,–,–,–,–,–,–,–,–,–,–,–,inactive,–,–,–
